Screening results from PubChem BioAssay.
Only some compounds are listed: those with a hit (about 5.3% of all), similar ones and a draw of the others.
HCV inhibitor – blocks hepatitis C virus | Huh7.5.1 HCVcc-Cre infection, luciferase reporter, 44 h | Potency, µM (top dose mostly 41.8 µM), for the others: at the top dose activity change, negative = inhibition, actives largely listed as inhibitors | 340,000 compounds, 3.4% hits | AID 651820; active = well fitted inhibition curve with a large enough effect; inconclusive = small, poorly fitted or top-dose-only effect, or another doubt; inactive = no such curve, though single readings can be large or run the other way
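Luciferase read-out (15 sec integration) after a 15 min room-temperature substrate step quantifies HCVcc-Cre infection. Cells, 1,000 per well, had compound added 4 h post-plating, then virus at ~0.5 moi, and were cultured 44 h.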
Marburg entry inh – blocks Marburg virus binding to or entry into cells | Potency, µM (doses to about 37.8 µM), without a hit: top-dose activity change, negative = inhibition, most hits filed as inhibitors | Marburg virus pseudotyped entry inhibition, cell reporter | 300,000 compounds, 1.8% hits; calls by dose curve; tested in HEK293 cells
Lassa entry inh – blocks Lassa virus binding to or entry into cells; Lassa virus pseudotype entry inhibition, cell reporter; Potency, µM (doses to about 37.9 µM), inactives show at the top dose activity change, negative = inhibition, actives largely listed as inhibitors; 300,000 compounds, 1.2% hits; AID 540256; calls by dose curve; tested in HEK293 cells; note: nearly all actives have a fitted effect of over 50% in size
FMDV inh – blocks foot and mouth disease virus. 410,000 compounds, 1.2% hits. FMDV antiviral cell-based qHTS. Potency, µM (series often up to 57.9 µM), for inactives: top-dose activity change, negative = inhibition, actives largely listed as inhibitors; calls by dose curve; tested in HEK293T cells; note: read-out not given here; nearly all actives have a fitted effect of over 45% in size
VACV mCherry inh – vaccinia inhibition (mCherry reporter). Vaccinia virus mCherry reporter infection, fluorescence. Potency, µM (doses to about 36.5 µM), inactives show top-dose activity change, negative = inhibition, actives largely listed as inhibitors. 310,000 compounds, 0.63% hits; calls by dose curve; tested in A549 cells; note: nearly all actives have a fitted effect of over 35% in size
VACV Venus inh – inhibitors of vaccinia virus (Venus reporter); 330,000 compounds, 0.46% hits; Vaccinia virus Venus reporter expression, fluorescence; Potency, µM (doses to about 36.5 µM), without a hit: at the top dose activity change, negative = inhibition, hits mostly inhibitors; calls by dose curve; tested in A549 cells; note: nearly all actives have a fitted effect of over 30% in size
Starred values were filed as active, the others as inactive; i = inactive; ? = inconclusive; . = no result given; [ ] = another dose, or the depositor's remark. % is set by controls: 0 for no effect and ±100 for the full control effect; potency is the fitted concentration of half-maximal effect.

SMILES	HCV inhibitor	Marburg entry inh	Lassa entry inh	FMDV inh	VACV mCherry inh	VACV Venus inh
CC(C)Cn1c(=O)c(C(=O)Nc2ccncc2)c(O)c2ccccc21	10µM*	.	.	-13%	.	.
CCCCCCC[C@@H](C/C=C/CCC(=O)N(C)C/C(=C/Cl)C/C(=C\C(=O)N1C[C@H](O)CC1=O)OC)OC	?	.	.	32µM*	-15%	?
COc1cc2c(C(=O)NCc3ccc4c(c3)OCO4)cn(C)c(=O)c2cc1OC	?	2%	0%	-2%	i	-8%
O=C(Nc1ccccc1)Nc1nnc(CSCc2ccccc2Cl)s1	26%	-2%	-5%	0%	?	?
Cc1cc(NC(=O)c2ccc3c(c2)OCCO3)ccc1NC(=O)c1cc2ccccc2o1	11µM*	.	.	-27%	.	.
COc1ccc(-c2csc(N(CCc3ccccc3)C(=O)COc3ccccc3)n2)cc1	0%	-8%	?	-7%	-20%	-8%
O=C1c2cccc3c(O)ccc(c23)C(=O)N1c1ccc(Cl)cc1	3%	16%[46.1 µM]	?	13µM*	-20%	399%
CCn1c(O)c(C=Nc2ccc(S(N)(=O)=O)cc2)c(=O)[nH]c1=S	20%	1%	-6%	-23%	58%	84%
Cc1ccc(CNCc2ccc3c(c2)n(C)c(=O)n3C)cc1	.	4%[46.1 µM]	?	-8%	-19%	-17%
CCCCNc1c(-c2ccc(OC)c(SC3CCCCC3)c2)nc2ccc(C)cn12	?	.	.	22µM*	10µM*	11µM*
O=C(c1cc(COc2ccc(F)c(F)c2)on1)N1CCN(C2CCCCC2)C(=O)C1	-14%	.	.	1%	.	.
COc1ccc(NC(=O)Cn2cnc3ccc(S(=O)(=O)N4CCC(C)CC4)cc3c2=O)cc1Cl	.	2%[46.1 µM]	-8%[46.1 µM]	2%	-19%	-12%
O=C(C[C@@H]1NS(=O)(=O)OC2CCCCC21)c1ccccc1 (some centres undefined)	0.28µM*	.	.	17%	i	-10%
Cc1cc2[nH]c3ccccc3c2c(C)n1	?	?	-6%	-27%	-2%	-29%
Cn1nc(C(=O)NCc2ccc(F)cc2)c2ccccc2c1=O	15%	-21%	7%	-15%	.	.
S=C(Nc1ccccc1)NC1CCN(Cc2ccccc2)CC1	-10%	?	.	-11%	-6%	-7%
C=CCn1c(=O)c2c(nc(-c3ccccc3)n2C)n(C)c1=O	.	.	.	-5%	-17%	-9%
CC(=O)N1CCN(c2nc(CC(C)C)c3c(c2C#N)CCC3)CC1	?	-15%	?	-6%	-15%	-2%
CCOc1cc(N2CCOCC2)c(OCC)cc1NC(=O)Cc1cccc2ccccc12	14µM*	?	-24%	6%	-14%	-28%
Clc1ccccc1Nc1nc(-c2cccnc2)cs1	?	?	?	6%	-22%	-10%
COc1ccc(CNC(=O)C2CCN(c3nc4ccccc4[nH]3)CC2)c(OC)c1	.	.	-2%[46.1 µM]	-7%	-6%	6%
C/C(=N\NC(=S)Nc1ccc(F)cc1)c1ccc2c(c1)OCCO2	?	1µM*	?	-10%	-24%	?
Cc1nn(-c2ccccc2)c(Cl)c1C(=O)N1CCN(c2ncnc3c2cnn3-c2ccccc2)CC1	2.2µM*	13µM*	13µM*	6.3µM*	.	?
C=CCc1cc(/C=N\NC(=O)CSc2nnc(CCCc3ccc(OC)c(C)c3)o2)cc(OC)c1O	-21%	-2%	?	-1%	.	-24%
COc1ccccc1N(C)S(=O)(=O)c1ccc(C(=O)NC2CCCCC2)cc1	-4%	-13%	10µM*	?	-5%	-5%
SMILES	HCV inhibitor	Marburg entry inh	Lassa entry inh	FMDV inh	VACV mCherry inh	VACV Venus inh
O=S(=O)(NCc1nc(N2CCCC2)c2cc(Cl)ccc2n1)c1ccccc1OC(F)(F)F	.	.	.	-5%	-14%	-15%
CC(=O)c1ccc(-c2cc(F)cc3c2OC(CNC(=O)C(C)N2CCOCC2)C3)s1 (centres undefined)	.	.	.	-15%	-4%	-11%
CC(C)COC(=O)c1ccc2[nH]c(O)c(C=Nc3ccc(S(N)(=O)=O)cc3)c2c1	.	.	1µM*	.	.	.
COc1ccc(S(=O)(=O)NCc2ccc3c(c2)CCN3C(=O)c2ccc(C)cc2)cc1Cl	.	.	?	-15%	-22%	-17%
CCCCC[C@H](O)/C=C/[C@@H]1[C@H]2C/C(=C/CCCC(=O)O)C[C@H]2C[C@H]1O	.	.	.	2%	-4%	-19%
CC(C)OC(=O)c1c(N)n(CCCN2CCOCC2)c2nc3ccccc3nc12	9%	-13%	5%	3%	-18%	-10%
CCc1ccccc1NC(=O)c1nn(-c2ccc(C)cc2)c(=O)c2c1c1ccccc1n2C	.	0%[46.1 µM]	1%[46.1 µM]	-11%	-6%	1%
CCC(c1nnnn1Cc1ccccc1)N(Cc1ccco1)Cc1cc2cc(OC)ccc2[nH]c1=O (centres undefined)	-72%	-21%	?	?	.	-17%
O=C(Nc1ccccc1C(=O)Nc1nnc(C(F)(F)F)s1)c1ccccc1Cl	11µM*	?	?	?	?	-47%
Cc1cc(CNC(=O)COc2ccc(F)cc2F)c2ccccc2n1	?	9%[46.1 µM]	-17%	?	-24%	-15%
Nc1c(C(=O)NCc2ccco2)c2nc3ccccc3nc2n1CCN1CCCCC1	?	8.2µM*	-2%	.	-12%	-20%
CC(C)=CCCC(C)=CCON=C1C[C@@H](O)[C@@H](O)[C@@H]2[C@H]3C(=O)N(Cc4ccc5c(c4)OCO5)C(=O)[C@@H]3CC[C@@H]12	.	-44%[14.2 µM]	-1%[14.3 µM]	.	.	.
O=C(c1ccc2c(c1)N(Cc1ccccc1)C(=O)c1ccccc1S2(=O)=O)N1CCN(c2ccccn2)CC1	.	3.5µM*	?	8%	-11%	-2%
CCCc1cc(=O)oc2cc(C)c3c(C)coc3c12	10µM*	?	-11%	.	-13%	-5%
O=C(Nc1nnc(C(F)(F)F)s1)c1ccc(Br)s1	?	?	?	-5%	10µM*	?
C=C1C(C)C2C(Cc3ccccc3)NC(=O)C23C(OC(C)=O)C=CC(C)(O)CC(C)CC=CC3C1O (centres undefined)	18%	4µM*	2.2µM*	-13%	?	?
CC(C)CC(N)c1csc(NC(=O)Nc2ccccc2Cc2ccccc2)n1 (centres undefined)	.	.	.	-19%	?	?
Cc1cccc(NC(=O)CSc2nc3ccccc3c3nc(CCc4c(C)n[nH]c4C)nn23)c1	25µM*	18µM*	?	?	-29%	-16%
CC1CCC/C=C/C2CC(O)CC2C(O)/C=C/C(=O)O1 (centres undefined)	0.71µM*	0.4µM*	?	-24%	?	?
COc1ccccc1N(C)S(=O)(=O)c1ccc(C(=O)NC2=NCCS2)cc1	16%	-5%	-2%	-7%	i	-19%
